# Source: PubChem BioAssay AID1259312 (Keith Lab, Institute of Cancer Science, University of …, 2017)
# Out of some 4,500 compounds screened, about 200 (4.4%) were called active.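 The calls were made as follows: active = cell survival measured by absorbance rises more than 2.5-fold over infected cells without compound; inactive = the rest.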 This excerpt belongs to a sample that is enriched for actives.
# Assay: survival after telomere uncapping, modulators, primary screen, cell-based (AID 1259312);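 also: virus expresses mutant telomerase RNA that uncaps telomeres and kills cells; compound added 2 days after infection so exposure lasts 3 days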
# Details: HCT116 + Ad-hTR-mut, MTT, 5 d; at 10 µM, stronger effect = higher value
row,Structure (SMILES),fold change
1,O=C(C(=O)N1CCc2ccccc21)N1CCc2ccccc21,-1.35 (inactive)
2,O=C1NC(=S)N/C1=C\c1ccc(Cl)cc1Cl,5.07 (active)
3,C=CCOC1OC(COC(C)=O)C(OC(C)=O)C(OC(C)=O)C1OC(C)=O (stereo unspecified),3.1 (active)
4,Nc1cc2[nH]c(=O)[nH]c2cc1N,-1.33 (inactive)
5,c1ccc(CCn2c(-c3ccccc3)csc2=Nc2ccccc2)cc1,-2.95 (inactive)
6,C=CCOC(=O)c1sc(NC(=O)c2cccs2)nc1C,-1.68 (inactive)
7,N=C(N)SCc1ccc(Cl)cc1Cl,-1.36 (inactive)
8,O=C(Cc1cccs1)NC1CCCC1,-3.03 (inactive)
9,CCc1nnc(NC(=O)CN(C)CCC#N)s1,-1.46 (inactive)
10,Cc1cc(C(F)(F)F)nn1CC(N)=O,3.13 (active)
11,O=C(c1cccs1)[C@H]1CCCC[C@H]1C(=O)O,1.2 (inactive)
12,COCCNS(=O)(=O)c1ccccc1,-1.41 (inactive)
13,O=c1[nH]n2cc(-c3n[nH]c(-c4cnc5c(Br)c(=O)[nH]n5c4)c3[N+](=O)[O-])cnc2c1Br,3.53 (active)
14,Nc1cc2ccccc2cc1N,-1.17 (inactive)
15,O=C1/C(=C/c2ccc3c(c2)OCO3)CCc2ccccc21,-2.22 (inactive)
16,COC(=O)/C(C#N)=C\c1cccn1C,4.23 (active)
17,O=C(CC1NC(=O)N(C2CCCCC2)C1=O)NCC12CC3CC(CC(C3)C1)C2 (stereo unspecified),-1.28 (inactive)
18,N#CCN(CC#N)C(=O)c1cccs1,4.34 (active)
19,O=C(O)CSc1nc(SCc2ccccc2)nc2ccccc12,1.5 (inactive)
20,O=S(=O)(c1ccc2ccccc2c1)N1CCc2ccccc21,1 (inactive)
21,N#CC1=C(N)OC2=C(C(=O)CCC2)C1c1ccc2c(c1)OCO2 (stereo unspecified),1.15 (inactive)
22,N#Cc1c(N)sc2c1CCCCC2,3 (active)
23,Cc1ccc(-c2nc(Cn3c(-c4cscn4)nc4ccccc43)cs2)cc1,-1.62 (inactive)
24,O=C(ON1C(=O)CCC1=O)ON1C(=O)CCC1=O,-1.28 (inactive)

row,Structure (SMILES),fold change
1,CC1(C)CC2CC(C)(CN2S(=O)(=O)c2ccc(N)cc2)C1 (stereo unspecified),-1.15 (inactive)
2,Brc1ccc2nc(SCCOc3ccccc3)[nH]c2c1,-1.46 (inactive)
3,CC1CC2=C(C(=O)O1)C(c1cccs1)C(C#N)=C(N)O2 (stereo unspecified),2.62 (active)
4,O=c1[nH]c(=O)c2cc3c(=O)[nH]c(=O)c3cc12,2.77 (active)
5,CSc1nnnn1-c1ccccc1,-1.25 (inactive)
6,COCCCNS(=O)(=O)c1cc(Cl)ccc1Cl,-1.38 (inactive)
7,CC(Sc1nnc(Cc2ccccc2)n1C1CCCCC1)c1nc(N)nc(N2CCCc3ccccc32)n1 (stereo unspecified),-1.7 (inactive)
8,Cn1c(-c2ccc(Cl)cc2Cl)n[nH]c1=S,2.57 (active)
9,Nc1nc(=S)n(-c2ccccc2)[nH]1,-2.51 (inactive)
10,CC12CCC(=O)C=C1CCC1C2CCC2(C)C1CC[C@@]21OCOC12COCO2 (stereo partly specified),3.17 (active)
11,Cc1ccc(C2C3=C(CC(C)(C)CC3=O)OC3=C2C(=O)CC(C)(C)C3)s1,-5.64 (inactive)
12,O=S(=O)(Nc1cccc2ccccc12)N1CCCCC1,-1.29 (inactive)
13,COc1ccc(C=Nc2nonc2N)cc1,-2.59 (inactive)
14,CCCCNC(=O)C(=O)NCCCn1ccnc1,-3.64 (inactive)
15,COc1ccc2c(c1)-c1c(ssc1=S)C(C)(C)N2,3.31 (active)
16,O=C1OC(C2OC(=O)c3ccccc32)c2ccccc21 (stereo unspecified),-2.64 (inactive)
17,Cn1nccc1C(=O)Nc1nc2ccccc2s1,-1.5 (inactive)
18,O=c1[nH]snc1N1CCOCC1,-1.16 (inactive)
19,C=CCN1C(=O)/C(=C2\SC(=S)N(CCC)C2=O)c2ccccc21,-1.1 (inactive)
20,O=[N+]([O-])c1ccc(Cl)cc1NCc1ccco1,-1.31 (inactive)
21,Brc1cccc(-c2nnc(SCc3ccon3)o2)c1,-2.29 (inactive)
22,C(=N\c1nccs1)/c1ccco1,-1.62 (inactive)
23,Oc1[nH]c(=S)sc1/C=C/C=C/C=Nc1ccccc1,inactive
24,N#CC1=C(N)Oc2ccc(N)cc2C12C(=O)Nc1ccccc12 (stereo unspecified),2.67 (active)

row,Structure (SMILES),fold change
1,O=C(O)C1OC(O)C(O)C(O)C1O (stereo unspecified),-2.05 (inactive)
2,O=C(c1ccc2[nH]c(=O)oc2c1)c1ccc2[nH]c(=O)oc2c1,1.41 (inactive)
3,CN1CC=C2C(C#N)=C(N)C(C#N)(C#N)C(c3ccc(F)cc3)[C@H]2C1 (stereo partly specified),-37.3 (inactive)
4,N#CC1=C(N)OC2=C(C(=O)CCC2)C1c1ccc(Br)s1 (stereo unspecified),-1.06 (inactive)
5,c1ccc(-c2nc(-c3ccccn3)nc(-c3ccccn3)n2)nc1,3.31 (active)
6,COc1ccc(-c2nc(-c3cccnc3)no2)cc1,-1.74 (inactive)
7,CCN(C(=O)c1cccs1)C1CCCCC1,-1.05 (inactive)
8,CCOC(=O)C1CCN(C(=O)C(=O)N2CCC(C(=O)OCC)CC2)CC1,-1.3 (inactive)
9,Cc1cc(C)c(C#N)c(SCc2cc(=O)[nH][nH]2)n1,3.11 (active)
10,COc1cc(OC)cc(-c2nc(N)n[nH]2)c1,1.56 (inactive)
11,Cn1cc(Cl)c(C(=O)N2CCc3ccccc3C2)n1,-2.46 (inactive)
12,Cn1cccc1/C=C(/C#N)C(N)=O,1.32 (inactive)
13,CN1CC(C(=O)Nc2ccc3c4c(cccc24)CC3)CC1=O (stereo unspecified),1.08 (inactive)
14,CC(C)NC(=O)C(=O)NC1CC(C)(C)NC(C)(C)C1,-2.38 (inactive)
15,CC(Sc1ccccn1)c1nc(N)nc(N2CCCc3ccccc32)n1 (stereo unspecified),-4.94 (inactive)
16,CCC1CCCCN1S(=O)(=O)c1ccc(Cl)cc1 (stereo unspecified),-1.26 (inactive)
17,CC1=C(C2=C(C)C(C(C)C)C3=C(C(=O)C(O)C3O)C2O)C(O)C2=C(C(O)C(O)C2=O)C1C(C)C (stereo unspecified),-1.99 (inactive)
18,CC(C)NC(=O)CC(=O)NN=C1CCCC1,1.85 (inactive)
19,O=C1NC(=O)/C(=C\c2ccc(-c3cccc(C(F)(F)F)c3)o2)S1,-1.8 (inactive)
20,Oc1ccc(Br)cc1C=Nc1cc(Cl)ccc1Cl,inactive
21,N#CC1=C(N)C(C#N)(C#N)[C@@H](c2cccc(Br)c2)[C@@H]2CN(Cc3ccccc3)CC=C12,1.73 (inactive)
22,O=c1[nH]cnc2nn(-c3ccccc3)nc12,inactive
23,O=C1CCCC2=C1C(c1ccco1)C1=C(N2)c2ccccc2C1=O (stereo unspecified),-5.38 (inactive)
